TRPML1 inh = qHTS for Inhibitors of the Human Mucolipin Transient Receptor Potential 1 (TRPML1) | Mucolipin-1 (Homo sapiens), Q9GZU1 | TRPML1-inducible cells, Ca2+ dye fluorescence, FDSS; hits give low values; inhibition of EC80 agonist-evoked calcium signal | activity change, negative = inhibition, % (test concentration not listed) | 390,000 tested, 0.02% active | AID 624415, 2012; in the data active = activity change below about -50%; inconclusive = between about -30% and that limit;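 note: stimulus is agonist 54-4 at its EC80 concentration; % is set by controls: 0 for no effect and ±100 for the full control effect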
Target sequence (Q9GZU1 whole entry, looked up): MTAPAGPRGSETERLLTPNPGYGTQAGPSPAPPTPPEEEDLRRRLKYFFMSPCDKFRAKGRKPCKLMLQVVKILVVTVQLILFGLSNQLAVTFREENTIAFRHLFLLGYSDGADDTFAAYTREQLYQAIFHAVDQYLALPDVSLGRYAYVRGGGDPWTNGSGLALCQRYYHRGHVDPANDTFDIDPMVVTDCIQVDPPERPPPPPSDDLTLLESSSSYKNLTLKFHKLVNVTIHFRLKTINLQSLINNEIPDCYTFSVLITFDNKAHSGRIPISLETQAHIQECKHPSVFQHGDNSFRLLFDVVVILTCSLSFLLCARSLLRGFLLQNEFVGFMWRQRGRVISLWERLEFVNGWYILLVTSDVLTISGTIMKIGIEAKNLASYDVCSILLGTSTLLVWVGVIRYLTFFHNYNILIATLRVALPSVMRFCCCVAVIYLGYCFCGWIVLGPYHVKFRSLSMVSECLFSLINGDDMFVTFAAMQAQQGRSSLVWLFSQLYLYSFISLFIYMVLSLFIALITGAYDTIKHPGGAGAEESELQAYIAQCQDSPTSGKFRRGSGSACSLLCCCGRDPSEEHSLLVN
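TRPML1-DL cells, Tet-induced overnight (~16 h, 37 °C) at 1,500 cells/well, were loaded with Ca8 no-wash dye plus quencher for 45-90 min at room temperature. Compounds were pinned during FDSS kinetic reading; agonist 54-4 at EC80 (4 uM final) then added.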
PKM2 activator = qHTS Assay for Activators of Human Muscle isoform 2 Pyruvate Kinase; 260,000 tested, 0.34% active; Potency, µM (titrated, usually from 57.5 µM), inactives show at the highest dose activation, most hits filed as activators; purified PKM2, Kinase-Glo ATP luminescence, activation; response scale: 0% is enzyme alone, no compound; note: potency is the fitted concentration of half-maximal effect; % is set by controls: 0 for no effect and ±100 for the full control effect; nearly all actives have a fitted effect of over 55% in size
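Purified hPK-M2 (>95% pure) converted ADP (0.1 mM final) to ATP with 0.5 mM PEP in 50 mM imidazole pH7.2, KCl, MgCl2, Tween 20, BSA; 1 h at room temperature. ATP detected by Kinase-Glo luminescence.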
TSG101-PTAP inh = qHTS Assay for Iinhibitors of HIV-1 Budding by Blocking the Interaction of PTAP/TSG101; Potency, µM (titrated, usually from 115 µM), without a hit: top-dose activity change, negative = inhibition, hits mostly inhibitors; Tumor susceptibility gene 101 protein (Homo sapiens), Q99816; 340,000 tested, under 10 active; Fluorescence polarization, FITC-PTAP peptide / Tsg101 binding; active = well fitted inhibition curve with a large enough effect in the main read-out, with a control signal flat, not every such curve was filed as active; inconclusive = small, poorly fitted or top-dose-only effect, or effect the other way, or a change in a side signal; inactive = no such curve, though single readings can be large or run the other way; note: potency is the fitted concentration of half-maximal effect; % of control where 0% means no effect
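Tsg101 binding domain (10 uM final) was mixed with compound and a FITC-labeled PTAP peptide (50 nM final) in HEPES pH 7.5 buffer with NaCl, Tween 20, EDTA and TCEP; fluorescence polarization was read after 20 min at r.t.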
BRCA1 expr act = qHTS Assay to Identify Small Molecule Activators of BRCA1 Expression; MCF7-BRCA1-FFLuc reporter, luminescence, 48 h; response scale: scaled: vehicle 0%, 10 µM genistein 100%; Potency, µM (top dose mostly 46.1 µM), inactives show top-dose activation, actives largely listed as activators; 380,000 tested, 1.1% active; note: potency is the fitted concentration of half-maximal effect; nearly all actives have a fitted effect of over 80% in size
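Activators of BRCA1 expression were detected as increased firefly luciferase luminescence in engineered MCF7 cells after 48 h compound incubation. Signals were scaled to genistein 10 microM as full activation.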
IL-2 act = qHTS of IL-2 Activators; 360,000 tested, 0.065% active; IL-2 activation reporter assay, cell-based qHTS; stimulated with anti-CD3/CD4/CD28 beads; in transgenic mouse T cells; activation, % (series mostly up to about 46 µM); AID 652025, 2013; in the data active = activation above about 50%; inconclusive = mostly about 30% to 49%; note: 0% is about no effect
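Screening format: compound pinned onto unstimulated transgenic mouse T cells, 60 min incubation, then anti-CD3/anti-CD4/anti-CD28 bead stimulation for 18 hours at 37 degrees C, followed by EGFP and DsRed detection.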
TRPML1 agonist = qHTS for Agonists of the Human Mucolipin Transient Receptor Potential 1 (TRPML1); TRPML1-expressing cells, Ca2+ dye fluorescence, FDSS; activation, % (no concentration beside the values); 410,000 tested, 0.12% active; AID 624414, 2012; in the data active = activation above about 50%; inconclusive = mostly about 30% to 49%; note: 0% is about no effect
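Calcium fluorescence on an FDSS kinetic reader gave the read-out. Tet-induced TRPML1-DL cells were plated overnight, dye-loaded (Ca8 with quencher, 45-90 min, room temperature, dark), then read 110 s after compound addition, and again 110 s after 4uM final 54-4 (EC80).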
* = called active by the depositor; u = inconclusive; x = no result given; [ ] = dose if it differs, or a comment. In the library only some 1.3% were active in any assay of this set; here they are far more common. Unless noted, calls come from the whole dose curve; as a rule, active = well fitted activation curve with a large enough effect; inconclusive = small, poorly fitted or top-dose-only effect; inactive = no such curve, though single readings can be large or run the other way.

SMILES	TRPML1 inh	PKM2 activator	TSG101-PTAP inh	BRCA1 expr act	IL-2 act	TRPML1 agonist
Clc1ccccc1C=NNc1ccccn1	-20	x	-1%	-38%	-5	1
Oc1ccc(/C=N/Nc2ncc(Cl)cc2Cl)cc1	27	x	-3%	13µM*	0	1
O=C(Cc1ccc(OCc2ccccc2)cc1)NO	x	x	x	59%	x	-1
Cc1ccc(NC(=O)Nc2ccc3c(c2)nnn3C)cc1C	5	-1%	0%	2.8µM*	-2	-1
Cn1c(C(=O)NC2CCCCC2)cc2c(=O)n3ccccc3nc21	12	x	-1%	-2%	0	0
O=C(Nc1ccc(Cl)cc1)N1CC=CCC1	-14	-1%	2%	7.9µM*	0	1
COC(=O)/C=C1\SC(=Nc2ccc(Cl)c(Cl)c2)NC1=O	26	-2%	0%	-24%	0	1
CN1CCN(Cc2c(O)ccc3cc(-c4ccc(Cl)cc4)c(=O)oc23)CC1	-7	x	x	x	x	6
O=C(Cc1nc2ccccc2[nH]c1=O)c1ccccc1	11	x	u	5.6µM*	u	12
COc1ccc(-n2c(C)n[nH]c2=O)cc1	16	3%	0%	0%	0	0
O=C(NCC1CCCO1)Nc1cccc(Cl)c1 (stereo not given)	10	-2%	-1%	62%	-2	-1
CCCc1cc(=O)n2[nH]c(-c3ccc(C)cc3)cc2n1	7	-2%	0%	1.4µM*	0	0
COC(=O)[C@@H](Cc1c[nH]c2ccccc12)NC(=O)c1ccc2c(c1)OCO2	u	x	-1%	3.5µM*	-2	2
CC(OC(=O)C1CCN(S(=O)(=O)c2ccc(C(C)(C)C)cc2)CC1)C(=O)N(C)C1CCCCC1 (stereo not given)	-17	x	-7%	-52%	0	95*
CC1CC1C(=O)OCC(=O)N(C)CC(=O)Nc1ccc(F)cc1 (stereo not given)	-9	x	-3%	0%	0	0
NC(=O)CSc1nnc(-c2ccc([N+](=O)[O-])cc2)o1	1	24%	-4%	60%	3	-1
O=C(CC(=O)OCc1ccccc1)OCc1ccccc1	7	x	-5%	11%	2	0
CC(C)(C)C1CCC(=O)N(CCOc2ccccc2)CC1 (stereo not given)	17	0%	-5%	13µM*	0	0
COc1ccc2cc3cc(C(=O)NCCCN4CCC(C)CC4)oc3nc2c1	1	x	-4%	11µM*	-4	0
O=C(C[n+]1ccncc1)c1cccc2ccccc12	x	x	x	-3%	x	0
Clc1ccc(SCc2cn3ccccc3n2)cc1	-7	0%	-1%	5.6µM*	0	2
CC(/C=N/NC(=O)c1ccncc1)=C\c1ccc(C(C)C)cc1	21	-10%	-11%	8.9µM*	2	4
O=C1Cc2ccccc2C1=C1C=c2ccccc2=C1	x	x	x	-25%	x	0
CCOc1ccccc1NC(=O)N(Cc1ccc(C)o1)C1CCN(C(C)=O)CC1	-17	x	x	x	x	-1
COc1ccc2noc3c2c1C(=O)c1ccccc1-3	1	x	u	-15%	1	79*
SMILES	TRPML1 inh	PKM2 activator	TSG101-PTAP inh	BRCA1 expr act	IL-2 act	TRPML1 agonist
Clc1ccc(-c2nnc(CCc3ccccc3)o2)c(Cl)c1	-3	2%	-9%	11µM*	1	0
COc1cc(/C=C2\CC/C(=C\c3ccc(OCCO)c(OC)c3)C2=O)ccc1OCCO	-28	-22%	0%	-6%	163*	107*
Cc1ccc2c(=O)cc(C(=O)Nc3c(C(=O)c4ccccc4)oc4ccccc34)oc2c1	4	x	x	x	x	0
COc1cccc(C2CC(=O)Nc3cc4c(cc32)OCCO4)c1OC (stereo not given)	6	x	x	x	x	0
CCc1ccc2oc(-c3ccc(C)c(NC(=O)c4ccc(C#N)cc4F)c3)nc2c1	2	x	x	-6%	x	2
O=[N+]([O-])c1ccc(C=CC=Cc2ccccc2)cc1	-2	x	x	u	28	1
Cn1c(COc2ccccc2Br)nc2ccccc21	x	-6%[11.5 µM]	-2%	6.3µM*	1	x
CCC(=O)Nc1cc(-c2nc3ccccc3s2)c(Cl)cc1Cl	-11	x	x	-9%	x	-1
Cc1nc(/C(N)=N/OC(=O)c2ccccc2Cl)c(C(F)(F)F)o1	-3	-36%	-1%	11µM*	0	1
CCCCS/C(N)=N/N=C/c1ccccc1O	-10	1%	-5%	7.9µM*	-2	2
O=C(CSc1nnc(-c2ccco2)n1Cc1ccccc1)c1ccccc1	5	10%	-3%	4µM*	1	0
O=C(N/N=C/C(Cl)=C/c1ccccc1)c1ccccc1F	-14	1%	-5%	10µM*	2	0
Cc1nc2sc(C(N)=O)c(N)c2c(C)c1CC(=O)c1ccccc1	5	-3%	-3%	11µM*	-1	-1
COc1cc([N+](=O)[O-])ccc1NC(=O)CSc1nccn1C	-13	13µM*	4%	35%	0	0
CC(C)(C)c1ccc(C(=O)NCCC(=O)N2CCN(c3ncccn3)CC2)cc1	-14	2%	0%	12%	3	69*
CCOC(=O)c1ccc(NC(=O)c2nn(C)cc2Br)cc1	-8	-8%	-8%	5µM*	-3	-1
Cc1cccc(-c2nc3cc([N+](=O)[O-])ccc3o2)c1	5	7%	0%	2.5µM*	-1	-1
Cc1cc(N(C)C)cc(C)c1C=O	x	x	x	x	x	-1
O=[N+]([O-])c1cccc(S(=O)(=O)c2ccc(NCCO)c([N+](=O)[O-])c2)c1	12	16µM*	0%	12%	-1	1
Cc1cccc(NC(=O)CCCN2C(=O)C3CC=CCC3C2=O)c1 (stereo not given)	4	1%	-8%	5%	-1	0
Cc1ccc(-n2ncc3c(=O)n(CC(=O)N(C)C)cnc32)cc1C	0	3%[11.5 µM]	2%	56%	-1	0
O=C(N/N=C1\CCc2ccccc21)c1ccc(O)cc1	0	-21%	-2%	2µM*	0	0

Assay outcomes: PubChem, National Center for Advancing Translational Sciences (NCATS)
